High-throughput results (PubChem)
DT40 TDP1 no CPT = qHTS for Inhibitors of human tyrosyl-DNA phosphodiesterase 1 (TDP1): qHTS in cells in absence of CPT; AID 686978, 2013; Potency, µM (series often up to 46.2 µM), usual class: inhibitors; actives 15% (n = 420,000); DT40 Tdp1-/- hTDP1 cells, no CPT, ATP luminescence, 48 h; note: nearly all actives have a fitted effect of over 55% in size
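Chicken DT40 Tdp1-/- cells complemented with human TDP1, screened without camptothecin (DMSO vehicle only), 400 cells/well. Compounds pin-transferred, cells incubated at 37 °C for at least 48 hr. Growth read as ATP-dependent luminescence (CellTiter-Glo, 30 min at RT).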
ClpP mod = qHTS Assay for Activators of ClpP; ATP-dependent Clp protease proteolytic subunit (Bacillus subtilis (strain 168)), P80244; purified B. subtilis ClpP, FRET peptide cleavage, 20 min; Potency, µM (titrated, usually from 57.5 µM); actives 1.9% (n = 340,000); AID 651965, 2013; active = well fitted falling curve with a large enough effect; inconclusive = small, poorly fitted or top-dose-only effect; inactive = no such curve, though single readings can be large or run the other way; note: the source files actives as falling curves though it sought activators and does not explain the sign; nearly all actives have a fitted effect of over 65% in size
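Buffer: 100 mM Tris/HCl pH8, 100 mM KCl, 0.05% low protease BSA, 2.5% glycerol, 0.01% Tween-20. ClpP 10 microg/mL final; 20 min RT; delta FRET normalized to ADEP and DMSO controls.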
DT40 TDP1 CPT = qHTS for Inhibitors of human tyrosyl-DNA phosphodiesterase 1 (TDP1): qHTS in cells in presence of CPT; chicken DT40 Tdp1-/-;hTDP1 cells + 20 nM CPT, ATP luminescence, 48 h; Potency, µM (top dose mostly 46.2 µM), most hits filed as inhibitors; actives 12% (n = 420,000); AID 686979, 2013; note: nearly all actives have a fitted effect of over 55% in size
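Chicken DT40 Tdp1-/- cells complemented with human TDP1, 400 cells/well, exposed to compounds plus 20 nM camptothecin for at least 48 h at 37 C; viability read as ATP content by CellTiter-Glo luminescence.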
TDP1 inh = qHTS Assay for Inhibitors of Tyrosyl-DNA Phosphodiesterase (TDP1). actives 0.28% (n = 350,000). recombinant TDP1, AlphaScreen DNA substrate cleavage. Potency, µM (top dose mostly 130 µM), usual class: inhibitors. Tyrosyl-DNA phosphodiesterase 1 (Homo sapiens), Q9NUW8; note: nearly all actives have a fitted effect of over 40% in size
Target sequence (Q9NUW8 whole entry, looked up): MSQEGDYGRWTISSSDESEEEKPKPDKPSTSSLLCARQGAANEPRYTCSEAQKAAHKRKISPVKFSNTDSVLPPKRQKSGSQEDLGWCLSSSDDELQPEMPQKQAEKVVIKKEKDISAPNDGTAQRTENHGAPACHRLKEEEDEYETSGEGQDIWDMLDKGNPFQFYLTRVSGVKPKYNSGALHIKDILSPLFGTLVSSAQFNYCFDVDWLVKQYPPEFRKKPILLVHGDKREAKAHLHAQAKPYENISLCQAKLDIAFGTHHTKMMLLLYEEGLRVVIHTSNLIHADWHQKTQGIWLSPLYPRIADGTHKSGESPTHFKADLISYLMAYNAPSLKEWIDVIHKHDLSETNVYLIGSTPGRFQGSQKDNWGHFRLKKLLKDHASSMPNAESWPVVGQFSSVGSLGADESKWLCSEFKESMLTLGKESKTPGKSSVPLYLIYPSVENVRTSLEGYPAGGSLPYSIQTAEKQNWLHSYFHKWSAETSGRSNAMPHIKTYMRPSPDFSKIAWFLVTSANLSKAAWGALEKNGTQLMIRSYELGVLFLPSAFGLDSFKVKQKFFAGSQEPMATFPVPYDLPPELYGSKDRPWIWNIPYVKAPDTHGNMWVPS
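Compounds were preincubated with Tdp1 (1 nM final) for 15 min at room temperature before substrate (15 nM final) started a 5 min reaction; beads (10 ug/ml final) were then added for 10 min before AlphaScreen detection.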
A number is an active result; 0 = inactive; ? = inconclusive; - = no result shown; ! = not active in a repeat. Shown are actives, neighbours in structure and some others; about 17% of the full set was active somewhere. Unless noted, calls come from the whole dose curve; as a rule, active = well fitted curve in the direction sought with a large enough effect; inconclusive = small, poorly fitted or top-dose-only effect, or another doubt; inactive = no such curve, though single readings can be large; an effect the other way counts as inactive or inconclusive.

SMILES | DT40 TDP1 no CPT | ClpP mod | DT40 TDP1 CPT | TDP1 inh
O=C(COC(=O)c1ccccc1NC(=O)c1ccccc1)c1ccc([N+](=O)[O-])cc1 | ? | 0 | 23µM | 0
COC(=O)c1c(NC(=O)c2cccc(S(=O)(=O)N3CCN(C)CC3)c2)sc(C)c1C | 14.6µM | 0 | 14.6µM | -
C=CC[C@@H](CC(=O)N[C@H](CO)Cc1ccccc1)C(=O)N[C@H](COC(=O)[C@@H](CC=C)Cc1ccc(F)cc1)Cc1ccccc1 | 14.6µM | 0 | 23.1µM | 0
N=C1C(=O)OCC1c1ccccc1NC(=O)CN1CCOCC1 (stereo not drawn) | 0 | 0 | 0 | 0
COc1cccc(NC(=O)CN(C)C(=O)c2cc(-c3ccccc3)nc3ccc(C)cc23)c1 | 10µM | - | 13µM | -
CC(C)C[C@H]1CNC(=S)N1CC1CCCN1C[C@H](Cc1ccc(O)cc1)N1C[C@H](Cc2ccccc2)N(CC2CCCCC2)C1=S (stereo partly drawn) | 5.8µM | 0 | 5.8µM | -
Cc1c(Cl)cccc1NC(=O)N1CCOc2ccccc21 | ? | 0 | 0 | 0
COc1ccc(Cl)cc1NC(=O)CN(C)CC(=O)Nc1ccccc1-c1ccccc1 | 23µM | 0 | 18µM | 0
O=C(Nc1cc2c3c(c1)CC(=O)N3CCC2)c1c(F)cccc1F | 0 | 0 | 0 | -
COc1cc(/C=C2\SC(=Nc3ccccc3OC)NC2=O)ccc1O | ? | - | ? | 0
COc1ccc(-c2nn3c(-c4cc(-c5ccccc5)n[nH]4)nnc3s2)cc1 | 2.82µM | 0 | 3.55µM | -
COCCN(C(=S)Nc1ccccc1C)C(C)c1cccs1 (stereo not drawn) | ? | 0 | ? | 0
Cc1ccc2nc3c(cc(C#N)c(=O)n3-c3nnc(SCc4ccccc4)s3)c(=O)n2c1 | 0 | 0 | 0 | 0
Cc1ccc(-c2[nH]ncc2/C=N/n2c(COc3ccccc3C)nc3ccccc3c2=O)cc1 | 16µM | 0 | 21µM | 0
O=C(C1CCN(S(=O)(=O)c2ccc(Br)s2)CC1)N1CCN(c2cccc(Cl)c2)CC1 | ? | 0 | ? | 0
COc1ccc(-c2cc(-c3nnc(COC(=O)CC4CC5CCC4C5)o3)c3ccccc3n2)cc1OC (stereo not drawn) | 21µM | ? | 21µM | 0
Cc1sc2ncn(CC(=O)N(C)c3ccc(C(C)C)cc3)c(=O)c2c1S(=O)(=O)N1CCC(C)CC1 | 23µM | 0 | 23µM | 0
CC(C)Cn1c(N)c(C(=O)COC(=O)c2ccc(O)cc2O)c(=O)n(C)c1=O | 26µM | 0 | ? | -
COc1ccc([C@H]2C[C@@H](O)C[C@@H](CCn3cc(-c4ccccc4)nn3)O2)cc1 | 0 | 0 | 0 | -
Cn1c(=O)[nH]c(Nc2ccccc2)c([N+](=O)[O-])c1=O | 0 | - | 0 | 0
CNc1cncc(-c2ccoc2)n1 | 0 | 0 | ? | -
COc1ccc(-c2nn3c(=O)cc(CN4CCN(C(=O)c5ccc(C(C)(C)C)cc5)CC4)nc3s2)cc1 | 2.9µM | 0 | 3.3µM | 0
O=C(NCc1ccc(F)cc1)c1cccc2c1C(=O)c1ccc(N3CCC(Cc4ccccc4)CC3)cc1S2(=O)=O | ? | 0 | ? | 0
CCCCCn1c(C(C)NC(=O)c2ccccc2)nc2ccccc21 (stereo not drawn) | 0 | 0 | ? | 0
CN(C)c1ccc(C(CNC(=O)c2ccc(C#N)cc2)c2c[nH]c3ccccc23)cc1 (stereo not drawn) | 21µM | 0 | ? | 0
SMILES | DT40 TDP1 no CPT | ClpP mod | DT40 TDP1 CPT | TDP1 inh
CC(=O)c1cn(CC(=O)Nc2cccc(C)c2C)c2ccccc12 | 25.9µM | - | ? | 0
Cc1cc(Nc2cccc(C(F)(F)F)c2)nc2ccc(NC(=O)c3cccc(Cl)c3)cc12 | 6.5µM | ? | 13µM | 0
Cc1ccc(-c2nc3cc(Br)cnc3nc2-c2ccc(C)cc2)cc1 | ? | - | 15µM | 0
COc1cc(-c2noc(-c3ccc(N(C)C)c([N+](=O)[O-])c3)n2)cc(OC)c1OC | 26µM | 0 | 21µM | 0
COc1ccc(-n2c(C)cc(C(=O)CCl)c2C)cc1 | 1.8µM | 0 | 1.5µM | 0
Cc1cc(C)c2sc(N(CCCN(C)C)C(=O)c3ccc(S(=O)(=O)N4CCc5ccccc5C4)cc3)nc2c1 | - | - | - | 0
CCOc1ccccc1N(CC(=O)NC1CCCCC1)C(=O)c1nsc(Cl)c1Cl | 26µM | - | 0 | 0
CCc1cccc(N(C)C(N)=Nc2cccc3ccccc23)c1 | 15µM! | 0 | 11µM! | -
O=C1NC[C@H](CCCCN2C[C@H](Cc3ccc(O)cc3)N(Cc3ccccc3)C(=O)C2=O)N(CCc2ccccc2)C1=O | 0 | 0 | 0 | -
CN(CC(=O)Nc1cccc(F)c1)C(=O)/C=C/c1cn(Cc2ccccc2)nc1-c1cccnc1 | ? | 0 | ? | 0
CC1CCc2c(sc3nnn(CC(=O)Nc4cccc(C(F)(F)F)c4)c(=O)c23)C1 (stereo not drawn) | 21µM | 0 | ? | 0
Cc1nc2ccccn2c(=O)c1NC(=O)c1ccc2c(c1)OCO2 | 0 | 0 | 0 | -
COc1ccc(N2CCN(CC(=O)N3CCC(C)CC3)CC2)cc1 | 0 | 0 | 0 | 0
Cc1ccc(-n2cc(-c3ccccc3)c3c(N4CCC(C)CC4)ncnc32)cc1Cl | 0 | 0 | 0 | 0
COc1ccc(CN(Cc2ccc(C(=O)O)cc2)C(=S)Nc2ccccc2F)cc1OC | 0 | - | 0 | 0
Cc1cc(C)c(S(=O)(=O)c2cccc(Cl)c2)c(=O)[nH]1 | 0 | - | 0 | -
COc1ccccc1NC(=O)CSc1nc2ccccc2c2nc(-c3ccccc3)nn12 | 0 | 0 | 0 | 0
CC(=O)Nc1ccc(NC(=O)c2ccccc2CCc2ccccc2)cc1 | 0 | 0 | 0 | 0
COc1ccc(-n2c(C)cc(C(=O)COC(=O)Cn3cnc4ccccc43)c2C)cc1 | 18µM | 0 | 16µM | 0
Cc1ccc(NC(=O)c2ccc3nc[nH]c3c2)nc1 | 18µM | 0 | 23µM | 35µM
CCCOc1ccc(C2C(=O)N(C3CCC(C)CC3)CC(=O)N2CCC2=CCCCC2)cc1OC (stereo not drawn) | 0 | 0 | ? | 0
Cc1cccc(CSc2nc3c(c(=O)[nH]2)C(c2cccc(O)c2)CC(=O)N3)c1 (stereo not drawn) | 0 | 0 | ? | 0
CC(C)[C@H](NS(=O)(=O)c1ccc(Cl)cc1)C(=O)OCC(=O)NCCN1C(=O)CSC1=O | 0 | 0 | 0 | 0
Cc1ccc(Cn2nnc3c(=O)[nH]c(C4CCCN(C(=O)Nc5ccc(F)cc5)C4)nc32)cc1 (stereo not drawn) | 18µM | 0 | ? | 0
C[C@H]1OC(OC2C(O)[C@@H](O)C(OC3C(O)[C@@H](O)C(O)O[C@@H]3CO)O[C@@H]2CO)[C@H](O)C(O)C1N[C@H]1C=C(CO)[C@@H](O)[C@H](O)C1O (stereo partly drawn) | - | - | - | 0
Cc1nc2c(Br)c3nc(C(F)(F)F)[nH]c3c(Br)c2[nH]1 | 0 | 0 | 0 | 0
COc1ccc(-n2cc(-c3ccccc3)c3c(Nc4ccc(OC)c(OC)c4)ncnc32)cc1 | ? | ? | ? | 0
O=C1c2ccccc2C(=O)N1CCCc1c[nH]c2ccc(Cl)cc12 | 0 | 0 | 0 | 0
CN(C)CCN(Cc1ccccc1)C(c1cc2ccccc2o1)c1nnnn1C(C)(C)C (stereo not drawn) | ? | 0 | 16µM | -
COc1ccc(NC(=O)CN(C)C(=O)c2cccc(S(=O)(=O)N3CCCc4ccccc43)c2)cc1 | 0 | 0 | 10µM | 0
